PubChem BioAssay (NCATS)
Values joined by “and” are separate entries in the source; they are usually repeats but may differ in a detail not shown here. Identical values can stand only once. Results filed as inconclusive are left out. Active and inactive are the calls of the source. Unless noted, calls come from the whole dose curve; as a rule, active = well fitted curve in the direction sought with a large enough effect; inconclusive = small, poorly fitted or top-dose-only effect, or another doubt; inactive = no such curve, though single readings can be large; an effect the other way counts as inactive or inconclusive.

Key:
[1] = test system: PA-1; experiment: Primary qHTS to identify gynecologic anti-cancer compounds using libraries of approved drugs and bioactive compounds (AID 1345084); details: Gynecologic cancer cell panel viability, ATPlite luminescence, 48 h; series mostly up to 57.5 µM; note: % is set by controls: 0 for no effect and ±100 for the full control effect; nearly all actives have a fitted effect of over 55% in size
Outline: (§1)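 Cytotoxicity screen measuring ATP content by luciferase luminescence. Each compound is applied at five concentrations for 48 h at 37 C with 5% CO2.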

[2] = test system: SKOV3; experiment: as above; details: Gynecologic cancer cell panel viability, ATPlite luminescence, 48 h; series mostly up to 57.5 µM
Outline: as §1

[3] = test system: Tov-21-G; experiment: as above; details: Gynecologic cancer cell panel viability, ATPlite luminescence, 48 h; series mostly up to 57.5 µM
Outline: as §1

[4] = test system: Tov112D; experiment: as above; details: Gynecologic cancer cell panel viability, ATPlite luminescence, 48 h; series mostly up to 57.5 µM
Outline: as §1

[5] = Drug repurposing screens with cells derived from glioblastoma tumor samples (AID 1345199); details: GBM patient neurospheres viability, ATP luminescence, 48 h; note: % is set by controls: 0 for no effect and ±100 for the full control effect; nearly all actives have a fitted effect of over 40% in size
Outline: (§2)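 Four patient lines of CD133+ GBM neurospheres were screened at several concentrations; hits were retested in those lines plus three slower-growing GBM lines, using 48-hour treatment and ATP-based viability.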

[6] = test system: astro; experiment: as above; details: viability, ATP luminescence, 48 h; series mostly up to 45.9 µM
Outline: as §2

[7] = target: Nuclear receptor subfamily 1 group I member 2 (Rattus norvegicus) (UniProt Q9R1A7); experiment: qHTS assay for small molecule activators of the rat pregnane X receptor (rPXR) signaling pathway (AID 651751; call rule not given here; note: 0% is about no effect); details: rPXR reporter cells, luciferase (One-Glo), 24 h
Nuclear receptor subfamily 1 group I member 2 (Rattus norvegicus), sequence (Q9R1A7 whole entry, looked up): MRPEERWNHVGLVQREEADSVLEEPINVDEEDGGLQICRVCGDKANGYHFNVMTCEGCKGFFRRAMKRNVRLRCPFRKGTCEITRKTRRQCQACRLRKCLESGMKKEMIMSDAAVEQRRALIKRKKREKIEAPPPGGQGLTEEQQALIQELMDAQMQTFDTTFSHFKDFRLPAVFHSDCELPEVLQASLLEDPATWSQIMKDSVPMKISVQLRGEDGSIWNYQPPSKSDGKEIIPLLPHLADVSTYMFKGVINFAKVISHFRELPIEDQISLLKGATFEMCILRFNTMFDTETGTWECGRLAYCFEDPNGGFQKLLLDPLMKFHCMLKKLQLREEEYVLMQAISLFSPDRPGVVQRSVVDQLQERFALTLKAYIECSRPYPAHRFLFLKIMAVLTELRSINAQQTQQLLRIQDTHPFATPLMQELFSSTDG

[8] = qHTS assay for small molecule activators of the human pregnane X receptor (PXR) signaling pathway (AID 720659; call rule not given here; note: 0% is about no effect)
[9] = qHTS assay to identify inhibitors of the type 1 interferon - major histocompatibility complex class I in skeletal muscle: Counter screen cell viability and HiBit confirmation (AID 1347412); details: iHSKM muscle cells + IFN-b, HiBiT or CellTiter-Glo, 24 h; Potency: HiBiT unless noted; Viability, at 45.9 µM (top of the series); note: % is set by controls: 0 for no effect and ±100 for the full control effect; nearly all actives have a fitted effect of over 60% in size
Outline: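 Luminescence read-out: Nano-Glo HiBiT lytic signal from C-terminally HiBiT-tagged HLA-B in CRISPR-edited human myoblasts, plus CellTiter Glo ATP as viability counter screen. IFN-beta 4.0 ng/ml; 24 hrs treatment at 37 C, 5% CO2.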

[10] = at 20 µM (top of the series), tumour line C
[11] = at 21.2 µM (top of the series), tumour line B
[12] = at 21.2 µM (top of the series), tumour line D
[13] = at 21.3 µM (top of the series), tumour line A
[14] = at 45.9 µM (top of the series), tumour line B
[15] = at 45.9 µM (top of the series), tumour line D
[16] = at 46 µM (top of the series), tumour line A
[17] = at 46.1 µM (top of the series), tumour line C

CCn1cc(C(=O)O)c(=O)c2cnc(N3CCCC3)nc21
inactive: activity change, negative = cytotoxicity [1] 3.4% [at 11.6 µM] | activity change, negative = cytotoxicity [2] 27% [at 11.6 µM] | activity change, negative = cytotoxicity [3] 5.91% [at 11.6 µM] | activity change, negative = cytotoxicity [4] 5.36% [at 11.6 µM] | activity, negative = cell killing [5, 10] -8.14% | activity, negative = cell killing [5, 11] -5.2% | activity, negative = cell killing [5, 12] -3.67% | activity, negative = cell killing [5, 13] -24.5% | Potency [6]

N[C@@H](CCC(=O)N[C@@H](CS)C(=O)NCC(=O)O)C(=O)O
inactive: Potency [1] | Potency [2] | Potency [3] | Potency [4] | activity, negative = cell killing [5, 14] -10.5% | activity, negative = cell killing [5, 15] -6.47% | activity, negative = cell killing [5, 16] -29.7% | activity, negative = cell killing [5, 17] 10.6% | Potency [6]

CCOc1ccc(NC(=O)CC(C)O)cc1 (stereo not given)
inactive: Potency [1] | Potency [2] | Potency [3] | Potency [4] | activity, negative = cell killing [5, 14] -5.84% | activity, negative = cell killing [5, 15] -16.9% | activity, negative = cell killing [5, 16] -20.2% | activity, negative = cell killing [5, 17] -0.587% | Potency [6]

Cc1cc(=O)n(-c2ccccc2)n1C
inactive: Potency [1] | Potency [2] | Potency [3] | Potency [4] | activity, negative = cell killing [5, 14] -5.78% | activity, negative = cell killing [5, 15] 0.358% | activity, negative = cell killing [5, 16] -19.4% | activity, negative = cell killing [5, 17] -23.6% | max response [7] 0.521% | outcome [8]

C/C=C/c1ccc(OC)cc1
inactive: Potency [1] | Potency [2] | Potency [3] | Potency [4] | activity, negative = cell killing [5, 14] -1.8% | activity, negative = cell killing [5, 15] 3.04% | activity, negative = cell killing [5, 16] -17.3% | activity, negative = cell killing [5, 17] 0.347% | Potency [6]

C[C@@H]1C[C@H]2[C@@H]3C[C@H](F)C4=CC(=O)C(Cl)=C[C@]4(C)[C@@]3(F)[C@@H](O)C[C@]2(C)[C@@]1(O)C(=O)CO
inactive: Potency [1] | Potency [2] | Potency [3] | Potency [4] | activity, negative = cell killing [5, 14] -15.9% | activity, negative = cell killing [5, 15] -23.3% | activity, negative = cell killing [5, 17] -24.8% | Potency [6]

COc1ccc(OC)c(C(O)CNC(=O)CN)c1 (stereo not given)
inactive: Potency [1] | Potency [2] | Potency [3] | Potency [4] | activity, negative = cell killing [5, 10] -8.51% | activity, negative = cell killing [5, 11] -10.1% | activity, negative = cell killing [5, 12] -7.78% | activity, negative = cell killing [5, 13] -30.8% | Potency [6]

CC(C)(C(=O)c1cccnc1)c1cccnc1
inactive: Potency [1] | Potency [2] | Potency [3] | Potency [4] | activity, negative = cell killing [5, 10] -7.19% | activity, negative = cell killing [5, 11] -14.8% | activity, negative = cell killing [5, 12] -8.11% | activity, negative = cell killing [5, 13] -19.8% | Potency [6]

OC[C@@H](O)[C@@H](O[C@@H]1O[C@H](CO)[C@H](O)[C@H](O)[C@H]1O)[C@H](O)[C@@H](O)CO
inactive: Potency [1] | Potency [2] | Potency [3] | Potency [4] | activity, negative = cell killing [5, 14] -6.48% | activity, negative = cell killing [5, 15] -4.42% | activity, negative = cell killing [5, 16] -40.2% | activity, negative = cell killing [5, 17] -3.02% | Potency [6]

CCCCC(=O)O[C@]1(C(=O)CO)CC[C@H]2[C@@H]3CCC4=CC(=O)CC[C@]4(C)[C@H]3[C@@H](O)C[C@@]21C
inactive: Potency [1] | Potency [2] | Potency [3] | Potency [4] | activity, negative = cell killing [5, 14] -13.9% | activity, negative = cell killing [5, 15] -13.5% | activity, negative = cell killing [5, 16] -14.6% | activity, negative = cell killing [5, 17] -22.7% | Potency [6] | Potency [9]

COc1ccc(C2C(=O)c3ccccc3C2=O)cc1
inactive: Potency [1] | Potency [2] | Potency [3] | Potency [4] | activity, negative = cell killing [5, 14] -10.6% | activity, negative = cell killing [5, 15] -14.2% | activity, negative = cell killing [5, 17] -5.24% | Potency [6]

NC(CS)C(=O)O (stereo not given)
inactive: Potency [1] | Potency [2] | Potency [3] | Potency [4] | activity, negative = cell killing [5, 14] -9.5% | activity, negative = cell killing [5, 15] -0.348% | activity, negative = cell killing [5, 16] -20.7% | activity, negative = cell killing [5, 17] -17% | Potency [6]

CC(O)C(=O)O (stereo not given)
inactive: Potency [1] | Potency [2] | Potency [3] | Potency [4] | activity, negative = cell killing [5, 14] -5.68% | activity, negative = cell killing [5, 15] -11.1% | activity, negative = cell killing [5, 16] -8.3% | activity, negative = cell killing [5, 17] -6.94% | Potency [6] | max response [7] 2.35% | outcome [8]

CC1(C)O[C@@H]2C[C@H]3[C@@H]4C[C@H](F)C5=CC(=O)CC[C@]5(C)[C@H]4[C@@H](O)C[C@]3(C)[C@]2(C(=O)CO)O1
inactive: Potency [1] | Potency [2] | Potency [3] | Potency [4] | activity, negative = cell killing [5, 10] -16.9% | activity, negative = cell killing [5, 11] -8.1% | activity, negative = cell killing [5, 12] -28% | activity, negative = cell killing [5, 13] -15.3% | Potency [6]

CN=C(NC#N)NCCSCc1csc(N=C(N)N)n1
inactive: Potency [1] | Potency [2] | Potency [3] | Potency [4] | activity, negative = cell killing [5, 14] -9.85% | activity, negative = cell killing [5, 15] 14.9% | activity, negative = cell killing [5, 16] -18.5% | activity, negative = cell killing [5, 17] -6.9% | Potency [6]

Nc1ccc(C(=O)O)cc1
inactive: Potency [1] | Potency [2] | Potency [3] | Potency [4] | activity, negative = cell killing [5, 14] -6.59% | activity, negative = cell killing [5, 15] -1.8% | activity, negative = cell killing [5, 16] -31.3% | activity, negative = cell killing [5, 17] -10.3% | max response [7] -6.06% | outcome [8]

CC(=O)OCC(=O)[C@@]1(O)CC[C@H]2[C@@H]3CCC4=CC(=O)C=C[C@]4(C)[C@H]3[C@@H](O)C[C@@]21C
inactive: Potency [1] | Potency [2] | Potency [3] | Potency [4] | activity, negative = cell killing [5, 14] -3.24% | activity, negative = cell killing [5, 15] -10.4% | activity, negative = cell killing [5, 16] -4.22% | activity, negative = cell killing [5, 17] 5.52% | Potency [6] | Potency [9]

Cc1ccc(C(=O)C(C)CN2CCCCC2)cc1 (stereo not given)
inactive: Potency [1] | Potency [2] | Potency [3] | Potency [4] | activity, negative = cell killing [5, 14] -5.6% and -9.58% | activity, negative = cell killing [5, 15] -3.01% and -24.6% | activity, negative = cell killing [5, 17] 4.06% and 1.53% | Potency [6]

C[C@H]1C[C@H]2[C@@H]3CCC4=CC(=O)C=C[C@]4(C)[C@@]3(Cl)[C@@H](O)C[C@]2(C)[C@@]1(O)C(=O)CO
inactive: Potency [1] | Potency [2] | Potency [3] | Potency [4] | activity, negative = cell killing [5, 14] -17% | activity, negative = cell killing [5, 15] -11.6% | activity, negative = cell killing [5, 16] -29.5% | activity, negative = cell killing [5, 17] -24.3% | Potency [6] | Potency [9] | outcome [8]

C[C@H](CCC(=O)O)[C@H]1CC[C@H]2[C@@H]3C(=O)C[C@@H]4CC(=O)CC[C@]4(C)[C@H]3CC(=O)[C@]12C
inactive: Potency [1] | Potency [2] | Potency [3] | Potency [4] | activity, negative = cell killing [5, 14] -0.788% | activity, negative = cell killing [5, 15] -14.6% | activity, negative = cell killing [5, 16] -2.78% | activity, negative = cell killing [5, 17] 3.71% | Potency [6]

CC(=O)OCC(=O)[C@@]12N=C(C)O[C@@H]1C[C@H]1[C@@H]3CCC4=CC(=O)C=C[C@]4(C)[C@H]3[C@@H](O)C[C@@]12C
inactive: Potency [1] | Potency [2] | Potency [3] | Potency [4] | activity, negative = cell killing [5, 14] -9.58% | activity, negative = cell killing [5, 15] -6.5% | activity, negative = cell killing [5, 16] -6.46% | activity, negative = cell killing [5, 17] -22.2% | Potency [6] | Potency [9]
